A selection: hits, their analogues and other compounds. The true share with any hit is near 2.7%.
IP6K1 inhibitor: inhibitors of human IP6K1. Q92551. IP6K1 kinase, ADP-Glo luminescence, 2 h; stronger effect = lower value. activity change, % (series mostly up to about 58 µM). 140,000 compounds, 0.81% hits; in the data active = activity change below about -25%; note: % is set by controls: 0 for no effect and ±100 for the full control effect
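ADP-Glo luminescence measures ADP made by human IP6K1 during a 2 h RT reaction with ATP/IP6 (mix at 1.3 mM/130 uM); top library doses 57.5 and 19.1 uM final.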
KDM5B inh: KDM5B demethylase inhibition; KDM5B demethylase, FDH-coupled NADH fluorescence (FDH is formaldehyde dehydrogenase); Potency, µM (doses to about 57.7 µM), usual class: inhibitors; AID 1347165; 220,000 compounds, 2.6% hits; Q9UGL1; note: potency is the fitted concentration of half-maximal effect; 0% is about no effect; nearly all actives have a fitted effect of over 70% in size
Target sequence (Q9UGL1 whole entry, looked up): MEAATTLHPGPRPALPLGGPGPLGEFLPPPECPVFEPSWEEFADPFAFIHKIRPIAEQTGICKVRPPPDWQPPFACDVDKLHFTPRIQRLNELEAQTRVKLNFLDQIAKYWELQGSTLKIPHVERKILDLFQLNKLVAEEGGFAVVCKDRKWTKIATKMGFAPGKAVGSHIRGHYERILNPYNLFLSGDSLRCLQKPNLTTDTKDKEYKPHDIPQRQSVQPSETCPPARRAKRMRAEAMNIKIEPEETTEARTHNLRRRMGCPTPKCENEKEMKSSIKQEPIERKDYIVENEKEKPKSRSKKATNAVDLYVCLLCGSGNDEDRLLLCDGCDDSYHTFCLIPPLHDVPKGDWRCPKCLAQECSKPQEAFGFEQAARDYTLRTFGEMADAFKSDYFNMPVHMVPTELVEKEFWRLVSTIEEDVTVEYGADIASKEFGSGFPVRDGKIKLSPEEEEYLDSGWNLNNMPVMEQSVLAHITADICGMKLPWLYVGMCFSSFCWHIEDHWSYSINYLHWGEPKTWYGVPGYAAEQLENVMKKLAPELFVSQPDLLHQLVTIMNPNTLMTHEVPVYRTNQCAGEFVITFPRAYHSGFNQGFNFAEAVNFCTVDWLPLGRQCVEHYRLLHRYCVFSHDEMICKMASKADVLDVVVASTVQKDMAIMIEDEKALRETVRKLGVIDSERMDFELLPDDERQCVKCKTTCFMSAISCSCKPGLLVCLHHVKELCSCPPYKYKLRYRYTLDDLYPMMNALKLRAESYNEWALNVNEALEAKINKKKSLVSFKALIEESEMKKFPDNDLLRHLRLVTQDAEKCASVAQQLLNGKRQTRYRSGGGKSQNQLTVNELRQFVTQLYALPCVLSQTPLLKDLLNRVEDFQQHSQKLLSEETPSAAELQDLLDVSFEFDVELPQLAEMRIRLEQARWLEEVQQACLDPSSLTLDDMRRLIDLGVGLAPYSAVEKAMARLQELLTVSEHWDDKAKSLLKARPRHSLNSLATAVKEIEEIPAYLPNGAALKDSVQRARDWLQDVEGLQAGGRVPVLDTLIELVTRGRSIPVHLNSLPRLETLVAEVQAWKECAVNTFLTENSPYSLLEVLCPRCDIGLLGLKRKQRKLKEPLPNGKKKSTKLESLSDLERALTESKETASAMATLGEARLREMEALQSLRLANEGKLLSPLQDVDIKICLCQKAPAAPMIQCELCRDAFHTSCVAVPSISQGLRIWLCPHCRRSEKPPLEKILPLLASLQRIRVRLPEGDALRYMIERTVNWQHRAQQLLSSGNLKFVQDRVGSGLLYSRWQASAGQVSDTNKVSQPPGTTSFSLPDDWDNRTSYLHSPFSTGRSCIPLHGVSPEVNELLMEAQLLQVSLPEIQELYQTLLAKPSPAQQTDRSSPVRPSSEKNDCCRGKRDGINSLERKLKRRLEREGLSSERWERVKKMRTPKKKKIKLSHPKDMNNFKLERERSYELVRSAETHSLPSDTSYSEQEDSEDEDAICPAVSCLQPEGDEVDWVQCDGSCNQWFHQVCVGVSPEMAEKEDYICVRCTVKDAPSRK
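Coupled FDH/NAD⁺ fluorescence readout. KDM5BΔAP 200 nM final; compound titration, 10 min RT preincubation; substrate mix 12.5 µM H3K4me3, 25 µM 2-OG, 50 µM Fe(II), 100 µM ascorbate, 0.25 mM NAD⁺, 0.25 U/mL FDH; ΔRFU over 30 min.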
IP6K1 conf: confirmation of human IP6K1 inhibitors; 1,200 compounds, 13% hits; Potency, µM (titrated, usually from 49 µM), for inactives: at the top dose activity change, negative = inhibition, hits mostly inhibitors; shares compounds with IP6K1 inhibitor; recombinant IP6K1 kinase, ADP-Glo luminescence, 2 h; note: potency is the fitted concentration of half-maximal effect; % is set by controls: 0 for no effect and ±100 for the full control effect; nearly all actives have a fitted effect of over 65% in size
Active calls of the source: *; i = inactive; ? = inconclusive; / = no result given; [ ] = dose if it differs, or a comment. Unless noted, calls come from the whole dose curve; as a rule, active = well fitted inhibition curve with a large enough effect; inconclusive = small, poorly fitted or top-dose-only effect; inactive = no such curve, though single readings can be large or run the other way.

SMILES | IP6K1 inhibitor | KDM5B inh | IP6K1 conf
COC(=O)[C@@H]1Cc2c([nH]c3ccccc23)[C@H]2C[C@@H](N3CCCCC3)C[C@@H](c3ccccc3F)N21 | 7 | ? | /
Cn1ncc(N2CCC(CNC(=O)c3cccc4ncccc34)C2)cc1=O (stereo unspecified) | 2 | i | /
Cc1ccc2nc(-c3ccco3)c(Nc3ccc4c(c3)OCCO4)n2c1 | -28* | i | 16%
Cc1ccc(-c2nccc3c(=O)cc(-c4cn[nH]c4)oc23)cc1 | -19 | ? | /
Cc1cc(C(=O)NCC(C)C)c2c(C3CCCN3)noc2n1 (stereo unspecified) | 0 | i | /
CN(C)[C@H]1CN(C(=O)c2cccc(NCc3ccc(F)cc3)c2)C[C@@H]1O | -1 | i | /
O=C(Cc1ccc(F)cc1)N1CCC2(CC1)CC(=O)N(c1ccccc1)c1ccccc1O2 | -9 | i | /
O=C(c1cccc([N+](=O)[O-])c1)N1CCc2c(c3ccccc3n2CC2CC2)C1 | 4 | i | /
O=C(Nc1cccnc1)[C@@H]1C[C@@H](c2ccc(F)cc2)N(CCOc2ccccc2)C1 | -2 | i | /
CC(=O)N1CCN(C(=O)c2nc3cccnc3n(CC(C)C)c2=O)CC1 | -5 | / | /
COc1cncc(Nc2ncc(-c3c(C)noc3C)c3c2OCC3)c1 | -21 | ? | /
COc1ccccc1-c1nc2nccc(-c3ccc(Br)s3)n2n1 | -8 | ? | /
O=C(Nc1noc2ccccc12)c1ccc(F)cc1 | -48* | i | ?
COc1ccc(CN2CCNc3cnc(OCc4cccnc4)cc3C2)cc1O | -29* | i | -3%
N#Cc1cccnc1N1CCC(NC(=O)c2ccc3cccc(F)c3n2)CC1 | 20 | 28µM* | /
O=C(CCC(=O)c1cccs1)OC1CCOC1=O (stereo unspecified) | / | i | /
CCOc1cc(CNc2ccc(O)cc2)cc(Br)c1OCc1ccccc1 | -43* | ? | ?
O=C(Nc1nn(Cc2ccc(Cl)cc2Cl)cc1Cl)c1nc2ncccn2n1 | / | i | /
CCOc1ccc(S(=O)(=O)NCC(C)O)c2ccccc12 (stereo unspecified) | / | i | /
Cc1nn(-c2ncccn2)c2c1C(c1ccccc1OCCc1ccccc1)CC(=O)N2 (stereo unspecified) | / | i | /
COc1ccc(-c2nnc([C@H]3CCN(CC4CCCCC4)C3)o2)cc1 | 4 | ? | /
COc1cc(C(=O)Nc2ccc3nn(-c4ccc(F)cc4)nc3c2)cc(OC)c1OC | -6 | i | /
CCCC(=O)Nc1nc2cc(NS(=O)(=O)c3cc(F)ccc3F)ccc2s1 | / | i | /
O=C(Nc1nc2cccc(-c3ccc(CN4CCS(=O)(=O)CC4)cc3)n2n1)C1CC1 | -9 | / | 39%
COCCNC(=O)c1cc(-c2ccc(Cl)nc2)nc2c1cnn2C | -5 | / | /
SMILES | IP6K1 inhibitor | KDM5B inh | IP6K1 conf
CCn1c(Cn2nnc(-c3cccc(F)c3)n2)nc2cc(S(=O)(=O)N3CCCCC3)ccc21 | / | i | /
COc1ccc(NC(=O)c2ccc(S(=O)(=O)N3CCOCC3)o2)cc1 | / | i | /
Cc1cccc(Nc2sc(C(=O)c3ccc(Cl)cc3)c(N)c2C(N)=O)c1 | -39* | ? | -10%
Cn1c(=O)c2c(ncn2CCC(=O)Nc2ccccc2Oc2ccccc2)n(C)c1=O | / | i | /
CCOC(=O)c1ccc(NC(=O)c2cc(=O)c3ccc(C)c(C)c3o2)cc1 | -25* | i | 2%
Cc1ccc(NC(=O)c2cc(=O)c3ccc(C)c(C)c3o2)cc1 | / | i | /
COc1ccc(OC)c(NC(=O)Cn2c(-c3ccccc3)nc(C)c(CCO)c2=O)c1 | -3 | ? | /
COCC1CN(C)CC12CCN(S(=O)(=O)c1cccc(OC)c1)CC2 (stereo unspecified) | 3 | ? | /
CCCOc1cc(C)c(C)cc1S(=O)(=O)Nc1cccnc1 | / | i | /
O=C(NCc1cccc(Cl)c1)c1cc2c(s1)-c1ccccc1OC2 | -26* | ? | -14%
CCOC(=O)c1cccc(NC(=O)N2Cc3ccccc3Oc3ncccc32)c1 | -33* | ? | -21%
CC(=O)Nc1ccc(NC(=O)c2c(C)oc3ccn(Cc4ccc(F)cc4)c(=O)c23)cc1 | 12 | 28µM* | /
CC(Oc1ccccc1)C(=O)OCc1cc(=O)n2nc(C(C)C)sc2n1 (stereo unspecified) | -30* | i | -9%
CCCC(=O)c1ccc(OC(=O)c2c(-c3ccccc3Cl)noc2C)cc1 | -35* | ? | -12%
CCN1C(C(=O)c2ccccc2)=C(OC(=O)COc2ccccc2)c2ccccc2S1(=O)=O | -29* | ? | ?
CCN1CC(C(=O)N2CCCC(c3ccccc3)(c3ccccc3)C2)CC1=O (stereo unspecified) | -34* | i | -12%
Cc1cc(/C=C(/C#N)c2ccc(C(F)(F)F)cn2)cc(C)c1OCc1ccccn1 | / | i | /
CCC(C)n1c(SCC(=O)Nc2cc(C)no2)nnc1-c1ccccc1 (stereo unspecified) | / | i | /
O=C(NCCc1ccccc1)c1ccc2nc(N3CCCCC3)sc2c1 | -31* | i | -18%
Cc1ccc(Cn2c(-c3ccccc3)nc3ccccc32)cc1 | -27* | ? | -15%
COc1ccc(CN2CCc3nc(C(=O)Nc4ccc(Cl)cc4)oc3CC2)cn1 | -3 | ? | /
NC(=O)c1cc(S(=O)(=O)N2CCN(c3ccc(F)cc3)CC2)cs1 | 3 | i | /
O=C(C1CCCN1C(=O)c1cccc(Cl)c1)N1CCC(N2CCOCC2=O)CC1 (stereo unspecified) | 14 | / | /
O=C(Cn1ccn2nc(-c3ccc4c(c3)OCO4)cc2c1=O)NCc1ccc(Cl)cc1 | / | i | /
COc1ccccc1Nc1ccnc(N2CCC(C(=O)NCC(F)F)CC2)n1 | 18 | / | /
SMILES | IP6K1 inhibitor | KDM5B inh | IP6K1 conf
CC(C(=O)NCc1cccs1)N(C)Cc1ccc(C(C)(C)C)cc1 (stereo unspecified) | / | i | /
Cn1nnnc1SCCNCc1cc(Br)ccc1OCc1ccccc1Cl | -41* | i | -10%
COc1ccccc1C1CC(=O)Nc2c(-c3ccccc3)nsc21 (stereo unspecified) | / | i | /
CN(C)[C@H]1CCCCN(C(=O)c2cnc3ccccn3c2=O)C1 | -34* | 32µM* | 18%
CCc1nc2ccc(C(=O)NCc3ccc(N(C)C)cc3)cc2nc1CC | -26* | i | -16%
Cc1c(CC(=O)NCc2ccccc2)c(=O)oc2cc(O)c(Cl)cc12 | / | i | /
CN(CCO)c1ccc(-c2nc(CCCc3ccccc3)no2)cn1 | -4 | ? | /
Cc1cnc2c(S(=O)(=O)NCCN3CCOCC3)cccc2c1 | / | i | /
COc1ccc(CN(C(=O)c2cc(=O)c3cc(Cl)ccc3o2)C2CCS(=O)(=O)C2)cc1 (stereo unspecified) | / | i | /
COc1ccc(CN2CCN(c3cc(N(C)C)ncn3)CC2CCO)c(C)c1C (stereo unspecified) | -35* | ? | -9%
Nc1cccc(OCC2CCCO2)c1 (stereo unspecified) | / | i | /
CC(NC(=O)NC(C(N)=O)C(N)=O)c1ccccc1C(F)(F)F (stereo unspecified) | / | i | /

Screens: PubChem, National Center for Advancing Translational Sciences (NCATS)
